Bioassay records: PubChem BioAssay, National Center for Advancing Translational Sciences (NCATS)
Most compounds without a hit are left out; they make up all but 15% or so of the library.
SARS PLpro yeast = blocks SARS-CoV papain-like protease in a yeast assay. S. cerevisiae expressing SARS-CoV PLpro, growth rescue. Potency, µM (doses to about 32.9 µM), inactives show top-dose activity, positive = growth rescue, most hits filed as activators. actives 0.19% (n = 330,000); calls by dose curve; note: potency is the fitted concentration of half-maximal effect; 0% is about no effect; nearly all actives have a fitted effect of over 55% in size
Pf growth 96h = P. falciparum growth inhibition at 96 hour, primary screen for plastid delayed-death inhibitors | Potency, µM (series often up to 28.7 µM), without a hit: at the highest dose activity change, negative = inhibition, actives largely listed as inhibitors | actives 6.9% (n = 320,000) | AID 504834 | P. falciparum luciferase reporter growth, 96 h; note: potency is the fitted concentration of half-maximal effect; % is set by controls: 0 for no effect and ±100 for the full control effect
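96 h incubation, 37 C, 5% CO2, of luciferase-reporter P. falciparum-infected RBCs (2% hematocrit, 0.05% parasitemia final) with test compounds; endpoint luminescence.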
HCV inhibitor = blocks hepatitis C virus; Huh7.5.1 HCVcc-Cre infection, luciferase reporter, 44 h; actives 3.4% (n = 340,000); Potency, µM (highest dose often 41.8 µM), without a hit: top-dose activity change, negative = inhibition, most hits filed as inhibitors; note: potency is the fitted concentration of half-maximal effect; % is set by controls: 0 for no effect and ±100 for the full control effect
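Cells seeded at 1,000/well and cultured 4 h, then compounds added followed by HCVcc-Cre virus (~0.5 moi). After 44 h further culture, luciferase substrate was added, plates held 15 min at room temperature, and luminescence read for 15 sec.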
HCMV antiviral = human cytomegalovirus inhibition | HFF cells, HCMV-luciferase reporter, 72 h; active compounds read low | activity change, negative = inhibition, % at 57.5 µM | actives 4.5% (n = 410,000) | AID 1259415; in the data active = activity change below about -60%; inconclusive = no clear call, values can overlap the other calls; inactive = above about -39%; note: % is set by controls: 0 for no effect and ±100 for the full control effect
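Cell-based, HFFs, 1000 cells/well, 16 h 37C; cpds in DMSO + HCMV-luc, MOI 1 PFU/cell; 72 h 37C; OneGlo luminescence after 5 min RT; norm. to buffer vs Salinomycin 10uM.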
Sm TGR block = S. mansoni TGR enzyme inhibition. actives 3% (n = 360,000). AID 485364. purified TGR, DTNB reduction, TNB absorbance 405 nm. Potency, µM (highest dose often 114 µM), without a hit: top-dose activity change, negative = inhibition, usual class: inhibitors; note: potency is the fitted concentration of half-maximal effect; % is set by controls: 0 for no effect and ±100 for the full control effect; nearly all actives have a fitted effect of over 60% in size
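Kinetic colorimetric format: TGR-catalysed, NADPH-driven DTNB reduction monitored via TNB absorbance. Enzyme dispensed at 20 nM; compound exposure 15 min at room temperature before reaction start.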
Pf growth 48h = P. falciparum growth inhibition at 48 hours (one generation); actives 5.9% (n = 310,000); P. falciparum luciferase growth in erythrocytes, 48 h; AID 504832; Potency, µM (top dose mostly 28.7 µM), without a hit: at the top dose activity change, negative = inhibition, usual class: inhibitors; note: potency is the fitted concentration of half-maximal effect; % is set by controls: 0 for no effect and ±100 for the full control effect
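Parasite viability was followed by luminescence of a genomically integrated firefly luciferase. Cultures held 0.1% parasitemia at 2% hematocrit (final), incubated under 5% CO2 at 37 C.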
* = called active by the depositor; ? = inconclusive; · = no result shown; [ ] = remark or other dose. Unless noted, calls come from the whole dose curve; as a rule, active = well fitted curve in the direction sought with a large enough effect; inconclusive = small, poorly fitted or top-dose-only effect, or another doubt; inactive = no such curve, though single readings can be large; an effect the other way counts as inactive or inconclusive.

SMILES	SARS PLpro yeast	Pf growth 96h	HCV inhibitor	HCMV antiviral	Sm TGR block	Pf growth 48h
Cc1nnc(-c2cccc(Br)c2)c2cn(-c3ccc(Br)cc3)nc12	-14%	2.6µM*	11µM*	-73*	0%	?
COc1cc(SC)ccc1C(=O)Nc1ccccn1	-14%	395%	?	45	4%	190%
Cc1ccccc1Nc1cc(C(=O)NC2CCC(C)CC2)c2ccccc2n1 (stereo not drawn)	·	·	·	-78*	11%	·
CCn1c(COc2ccccc2)nnc1SCC(=O)NC1CCCCC1	-1%	-16%	-7%	-25	-35%	2.9µM*
COc1cc(CNCCSc2nnnn2C)ccc1OCc1ccc(F)cc1	·	·	·	-77*	18%	·
CCCN(CCC)c1nc2ccccc2n2c(C)nnc12	0%	-22%[5.75 µM]	3.2µM*	-21	7%	0%
c1ccc2c(N3CCOCC3)c3c(nc2c1)CCC3	-5%	?	?	-34	1%	-26%
CCCNC(=O)Nc1ccc2c(c1)N(C)C(=O)c1ccccc1S2	0%	·	4%	-25	-10%	-11%
CCCCc1ccc(NC(=O)CSc2nc(=O)n(CCN(C)C)c3c2CCC3)cc1	1%	?	?	-38	-8%	12µM*
O=S(=O)(c1ccc(Cl)cc1)N1CCCCCC1	-5%	3%	8%	10	2%	1%
O[Si](CCCN1CCCCC1)(c1ccc(F)cc1)C1CCCCC1 (stereo not drawn)	-1%	0.1µM*	?	-18	-12%	0.093µM*
OC(c1cccc(Cl)c1)c1nnc(Nc2cccc(Oc3ccccc3)c2)s1 (stereo not drawn)	·	·	·	-19	·	·
CC(C)CCNC(=O)N1CCN(S(=O)(=O)c2ccc3c(ccn3C)c2)CC1	·	·	·	22	5%	·
Cn1c(=O)c([N+](=O)[O-])c(NCc2ccc3c(c2)OCO3)c2ccccc21	2%	3%	-30%	-13	0%	51%
O=C(COC(=O)c1cc(=O)[nH]c2ccccc12)NCCc1ccccc1	-4%	·	-7%	-26	·	·
CC(/C=C/c1ccco1)=N/NC(=O)OC(C)(C)C	-12%	2%	5%	27	40µM*	36%
CC(=O)Nc1ccc(S(=O)(=O)N2CCC(C(=O)c3ccc(Cl)cc3)CC2)cc1	-5%	80%	?	-63*	-11%	-14%
CC(=O)c1cccc(NC(=O)/C=C/c2ccc(S(=O)(=O)N3CCOCC3)cc2)c1	1%	·	?	-12	·	·
COc1ccc2c(c1)CC(C(=O)N1CCC(C(N)=O)CC1)CO2 (stereo not drawn)	·	·	·	-4	-3%	·
Cc1cc(C)cc(N(CC(=O)NC2CCCCC2)C(=O)c2ccc(C)s2)c1	-4%	26%	11µM*	0	2%	-21%
CN1C(=O)C2(SCC(=O)N2c2cccc(C(F)(F)F)c2)c2ccccc21 (stereo not drawn)	·	·	·	-1	1%	·
CN(C)CC/C=C1\c2cc(F)ccc2CSc2ccccc21	-4%	?	?	18	-1%	13µM*
COC(=O)c1cc2sc(Cl)cc2n1Cc1nc(-c2ccccc2)oc1C	-2%	8.3µM*	-5%	-8	-32%	·
CC(C)(Oc1ccc(Cl)cc1)C(=O)Nc1ccncc1	-17%	?	11µM*	-31	2%	?
COc1ccc([C@H]2CC(=O)C=C(c3ccc(O)cc3)C2)cc1OC	-9%	?	?	7	-9%	?
CC(=O)c1cccc(NC(=O)c2ccccc2OCc2ccc(F)cc2)c1	-2%	-14%	?	-35	3%	4%
